Shown are actives, neighbours in structure and some others; about 3.3% of the full set was active somewhere.
Calb FLC – C. albicans growth modulation with fluconazole | C. albicans CaCi-2 (fluconazole-resistant clinical isolate) + fluconazole, Alamar Blue growth, 48 h | growth inhibition, % (no concentration beside the values) | 300,000 tested, 0.57% active;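 active = growth inhibition above about 58% in most replicates, limit read from the data, passing the limit was not always enough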;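 note: all wells also contain fluconazole at 8 µg/ml as a sub-toxic cotreatment; 0% = median of DMSO wells and 100% = median of geldanamycin control wells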
Cl transport mod – modulates chloride dependent transport by human KCC2; Q9H2X9; KCC2 cells, thallium flux FluoZin-2 fluorescence; B-score of Tl+ flux slope (higher = more flux/activation; lower = inhibition) at 10 µM; 190,000 tested, 2.2% active; AID 1456;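 active = thallium flux slope and its plate-corrected score both differing from the plate sample mean at a set confidence after two filtering rounds, in either direction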;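 note: slope of fluorescence scaled to starting intensity during 10 to 20 s after thallium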
Target sequence (Q9H2X9 whole entry, looked up): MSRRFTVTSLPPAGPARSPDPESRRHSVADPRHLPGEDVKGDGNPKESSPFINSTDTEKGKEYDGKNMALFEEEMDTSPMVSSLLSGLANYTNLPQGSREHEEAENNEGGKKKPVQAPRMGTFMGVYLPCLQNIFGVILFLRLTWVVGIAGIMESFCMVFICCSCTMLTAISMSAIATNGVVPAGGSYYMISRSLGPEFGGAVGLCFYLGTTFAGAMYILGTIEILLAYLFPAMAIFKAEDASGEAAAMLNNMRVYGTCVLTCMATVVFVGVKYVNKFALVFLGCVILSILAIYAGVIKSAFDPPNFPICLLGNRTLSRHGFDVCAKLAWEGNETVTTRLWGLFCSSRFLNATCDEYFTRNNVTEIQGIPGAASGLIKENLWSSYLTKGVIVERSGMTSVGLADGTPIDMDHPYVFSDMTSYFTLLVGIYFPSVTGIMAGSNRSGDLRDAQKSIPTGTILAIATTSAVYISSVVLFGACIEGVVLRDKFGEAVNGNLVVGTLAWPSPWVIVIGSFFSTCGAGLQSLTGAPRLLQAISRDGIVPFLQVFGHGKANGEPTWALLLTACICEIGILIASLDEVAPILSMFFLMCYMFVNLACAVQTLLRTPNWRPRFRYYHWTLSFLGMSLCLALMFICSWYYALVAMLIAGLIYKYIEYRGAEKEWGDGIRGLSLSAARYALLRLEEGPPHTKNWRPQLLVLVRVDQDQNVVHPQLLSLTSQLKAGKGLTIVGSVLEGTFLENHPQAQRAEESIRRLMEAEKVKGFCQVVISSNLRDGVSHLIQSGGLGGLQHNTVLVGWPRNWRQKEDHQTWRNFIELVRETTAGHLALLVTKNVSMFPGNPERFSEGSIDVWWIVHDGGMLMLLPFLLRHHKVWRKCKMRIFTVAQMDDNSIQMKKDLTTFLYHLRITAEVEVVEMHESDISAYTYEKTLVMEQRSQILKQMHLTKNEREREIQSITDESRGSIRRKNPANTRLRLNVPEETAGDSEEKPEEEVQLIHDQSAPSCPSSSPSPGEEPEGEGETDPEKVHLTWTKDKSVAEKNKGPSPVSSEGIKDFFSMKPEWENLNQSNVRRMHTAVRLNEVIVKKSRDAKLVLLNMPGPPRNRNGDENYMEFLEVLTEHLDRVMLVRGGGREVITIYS
PHOSPHO1 block – PHOSPHO1 (human) inhibition | Q8TCT1 | recombinant PHOSPHO1, absorbance phosphatase assay | inhibition, % at 13.3 µM | 290,000 tested, 1.1% active; in the data active = inhibition above about 60%
H9c2 protect – modulators protecting cardiomyocytes from myocardial damage; H9c2 cardiomyocytes, H2O2 injury protection, ATPLite, 2 h; protection from H2O2 cell death, % at 20 µM; 360,000 tested, 0.63% active;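 active = compounds giving at least 50% protection of heart cells from peroxide-induced death in the single-dose screen, raw or plate-pattern-corrected value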;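 note: 0% = DMSO wells with peroxide and 100% = DMSO wells without peroxide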
Efflux pump mplx – antifungal efflux pump inhibition, Nile Red retention | S. cerevisiae Candida pump triplex | inhibition, % at 10 µM | 330,000 tested, 0.44% active | AID 485275;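 active = plate passing quality check with inhibition over a set limit, or well fluorescence over plate mean plus 4 SD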;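 note: Nile Red retained in pooled yeast measured as flow cytometry median fluorescence; 0% = buffer negative control and 100% = Enniatin B positive control; higher means more Nile Red kept so more efflux inhibition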
* = called active by the depositor; i = inactive; . = not tested or not shown.

SMILES	Calb FLC	Cl transport mod	PHOSPHO1 block	H9c2 protect	Efflux pump mplx
Cc1nccn1CC(=O)N/N=C/c1cccs1	-4.2	0.438	41.5	4.4	-0.1
COc1cc(/C=C/c2nc(-c3ccccc3O)n[nH]2)cc(OC)c1OC	2.3	0.755	-5.8	65.6*	-0.2
O=Nc1ccc(O)c2ncccc12	-11.5	0.331	23.1	-8.3	-0.1
Cc1ccc(NC(=O)CSc2nc(C)c(Cc3ccccc3)c(=O)[nH]2)cc1	35.7	-1.8	-17.0	-0.6	-0.2
CC(C)CC(=O)N1CCN(S(C)(=O)=O)CC1	.	6.37*	8.8	0.6	0.2
O=C(Oc1ccc2ccccc2c1)c1cncc(Br)c1	7.2	-0.274	-17.7	-10.3	0.0
Cc1nc(N)sc1-c1csc(Nc2ccccn2)n1	-9.2	.	70.2*	2.7	.
COc1cc(CNC(C)C)ccc1OCC(=O)Nc1cccc2ccccc12	-4.9	.	60.6*	7.5	0.1
CC(C)Nc1ncnc2c1ncn2[C@H]1CN(Cc2ccc3c(c2)OCO3)C[C@@H](CO)O1	.	.	.	7.7	.
CN(C)S(=O)(=O)N1CCC(Oc2ccc(C(=O)N3CCCCCCC3)cc2)CC1	-4.1	.	7.6	-5.9	1.2
COc1ccccc1-n1c(C)cc(SC)c(C(C)=O)c1=S	86.1*	-0.0329	39.5	-0.8	0.3
CC1CC(=O)c2c(cc3c(-c4c(O)cc(O)c5c(O)c6c(cc45)OC(C)CC6=O)c(O)cc(O)c3c2O)O1 (centres undefined)	-16.4	-6.11*	-64.0	-17.3	-0.3
O=C(COc1cccc2cccnc12)N/N=C/c1ccccc1O	-3.5	-0.293	11.6	43.0	0.2
CC1(C(=O)NS(=O)(=O)c2ccc(F)cc2F)CCN1C(=O)CC1CCCC1 (centres undefined)	.	.	.	-4.7	.
CCOC(=O)c1sc(N2N=C(C)/C(=C\c3ccc(OCC(=O)OC)cc3)C2=O)nc1C	43.4	0.752	3.0	58.1*	-0.2
CC(=O)NC1CCC(=O)C=C1c1ccccc1 (centres undefined)	.	.	.	8.3	.
CC(C)c1ccc(S(=O)(=O)N2CCN(C(=O)CCc3nc4ccccc4c(=O)[nH]3)CC2)cc1	.	.	.	43.5	.
COc1ccccc1NC(=O)c1ccc(Cl)c(S(=O)(=O)NCc2ccco2)c1	.	.	.	-4.6	-0.1
COc1ccc(NC(=O)CS(=O)c2cccc(Cl)c2)cc1 (centres undefined)	-13.2	.	42.8	0.4	0.0
O=c1[nH]c(C2CCCCC2)nc2ccccc12	9.5	0.466	5.7	12.7	-0.8
COc1ccc2[nH]c(=O)c(CN(Cc3nnnn3Cc3ccco3)C3CCCCC3)cc2c1	8.3	.	43.1	43.6	0.1
C/C(=N/NS(=O)(=O)c1ccc(Br)cc1)c1ccc(NC(=O)c2ccc(C)o2)cc1	40.2	.	74.3*	-9.1	0.1
COCC(C)(C)COS(N)(=O)=O	-3.5	.	-18.6	-9.7	0.1
COc1cccc(OC)c1NC(=O)C1CCCN1C(=O)Nc1cccc(Cl)c1 (centres undefined)	-2.3	.	17.4	-0.5	0.0
COc1ccc(C(=O)/C(C#N)=N/Nc2ccc([N+](=O)[O-])cc2)cc1	-8.5	-3.6*	24.9	-23.4	0.0
SMILES	Calb FLC	Cl transport mod	PHOSPHO1 block	H9c2 protect	Efflux pump mplx
CSc1ccc(Cl)c(C(=O)NCCOc2ccccc2)c1	-3.5	-2.01	-6.4	-12.9	-0.1
CC(C)c1ccc(CN2CCN(C(=O)CCl)CC2)cc1	.	0.946	61.5*	-7.7	.
O=C(NNC(=O)c1csc(-c2cccs2)n1)c1ccc(Cl)cc1	.	.	.	15.0	.
N#Cc1ccc(-c2nc3ccccc3c(=O)n2O)cc1	-6.0	.	.	4.5	0.9
COC(=O)C1=C(CSc2nc3c(cc2C#N)CN(C)CC3)OC(N)=C(C#N)C1c1ccccc1F (centres undefined)	16.7	0.0835	-10.4	14.8	0.0
c1ccc(-c2nn3c(Cn4nnc5ccccc54)nnc3s2)cc1	-11.0	-0.95	69.2*	0.0	0.0
COc1ccc(CC(=O)N(Cc2ccccc2)c2ccccc2)cc1S(=O)(=O)N1CCOCC1	6.8	.	4.6	69.0*	0.2
CC(=O)C1=C(C)Nc2ncnn2C1c1ccc(O)cc1 (centres undefined)	.	.	27.3	7.2	-0.3
O=C(N/N=C/c1ccc(O)c2ncccc12)c1cccc(Br)c1	116.0*	-1.51	15.3	-1.2	-0.1
COC(=O)c1cc2ccc(OC)cc2c2cc(OC)c(OC)cc12	.	.	.	55.1*	0.1
COc1cccc(NC(=S)NNC(=O)Cn2nc([N+](=O)[O-])cc2C)c1	-1.0	-0.0366	30.5	-3.4	0.1
CC(=O)NC1CCCN(O)C(=O)/C=C(\C)CCOC(=O)C(NC(C)=O)CCCN(O)C(=O)/C=C(\C)CCOC(=O)C(NC(C)=O)CCCN(O)C(=O)/C=C(\C)CCOC1=O (centres undefined)	85.8*	0.434	23.7	3.5	-0.1
CCOC(=O)CCC(NC(=O)c1ccccc1C(=O)NC(CCC(=O)OCC)C(=O)OCC)C(=O)OCC (centres undefined)	0.9	-0.752	64.7*	0.4	0.3
COc1cc(/C=N/N=C2/NC(=O)C(c3ccccc3)S2)ccc1O (centres undefined)	17.2	.	66.7*	1.2	0.0
Cc1c(S(=O)(=O)N2CCN(c3cccc(Cl)c3)CC2)c(=O)n(C)c(=O)n1C	-0.8	.	13.7	2.5	-0.1
O=C(CSc1nnnn1C1CCCC1)Nc1ccc(F)cc1	-1.4	0.805	62.3*	-12.3	-0.1
COc1ccc(C)cc1NC(=S)NNC(=O)c1c(Br)cnn1C	72.4*	-1.48	-140.2	1.0	-0.2
CCOC(=O)c1c(C)oc2c1c1c(c3ccccc32)OCN(Cc2ccccn2)C1	17.6	.	-58.7	53.9*	-0.1
c1cc2[nH]snc2c2nc(C3CC3)nc12	23.2	0.49	-5.5	85.9*	0.1
C=CCn1c(NC(=O)c2ccc(Br)o2)c(C(=O)OCC)sc1=S	92.6*	0.502	85.4*	-3.0	0.2
CCC(=O)Nc1nc2ccc3sc(C)nc3c2s1	-0.1	-0.0464	64.3*	3.0	0.0
O=C(N/N=C\c1c(O)ccc2ccccc12)c1cncc(Br)c1	82.5*	.	13.9	19.1	-0.1
COc1ccc(OC)c(CNC(=O)C2CCC(=O)N(CCCN3CCCC3=O)C2)c1 (centres undefined)	5.9	.	36.0	-0.8	1.9
COc1ccc(C(=O)Nc2ccc3c(c2)nc(CCNC(=O)c2ccco2)n3C)cc1	3.7	.	8.0	-2.2	-0.1
CCC(C(=O)NC1CC1)n1nc(C)c2c(C)n(-c3ccc(C)cc3)nc2c1=O (centres undefined)	8.1	.	27.3	-4.6	-0.1
CCc1cccc(OCCn2nc(C(=O)O)c3ccccc3c2=O)c1	0.7	-0.93	18.0	44.2	-0.1
O=C(COc1ccc(Br)cc1Cl)NC(=S)N1CCc2ccccc21	-5.7	23.3*	-6.2	0.4	0.1
CC/C(C)=N\Nc1nc(-c2cc3cc(OC)ccc3oc2=O)cs1	-2.6	0.594	-11.8	37.1	-0.1
COc1ccc(S(=O)(=O)N2Cc3ccccc3CC2C(=O)Nc2ccc(O)cc2)cc1OC (centres undefined)	-3.9	-0.0388	-6.0	58.5*	0.1
NS(=O)(=O)c1ccc(CCNC(=O)c2cnc(Cl)c(Cl)c2)cc1	-3.3	.	16.0	-10.6	-0.2
